The values that follow come from PubChem BioAssay.

The structures appear in SMILES notation. The source made the active and inactive calls.

Test [1] can be described thus: compounds binding Alexa647 anti-His antibody – biochemical, small-molecule microarray, 635 nm fluorescence, artefact control for SMM control protein annotation, primary screen (AID 1128).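 Further: score merges feature fluorescence with signal-to-noise for each printed compound spot.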 The settings on record: higher = more signal.
The subject of test [2] is Human papillomavirus type 1a E7 protein (residues 1-88). The experiment in a line: HPV1a E7 small-molecule binders, primary screen, biochemical, small-molecule microarray, residues 1-88, 635 nm (AID 1129). The settings on record: small-molecule microarray binding, fluorescence 635 nm; higher = more signal.
Test [3] concerns the target Focal adhesion kinase 1 (Homo sapiens) (UniProt Q05397). Kind of test: PTK2 protein binding on printed compound slides – biochemical, small-molecule microarray, 635/667 nm fluorescence, BSA, DTT, primary screen (AID 1130).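 Further: composite of spot emission at 667 nm and signal to noise over triplicate slides.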 The following applies: 635 nm fluorescence, higher = more signal.
For test [4], the system named is Fibrinogen (Alexa647-labelled). The experiment in a line: Alexa647-fibrinogen binding to printed small molecules – biochemical, small-molecule microarray, 635/667 nm fluorescence, artefact control for SMM control-protein annotation, profiling panel (AID 1131).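 Further: z-score merges 667 nm fluorescence with per-spot signal-to-noise over triplicate slides.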 The following applies: fibrinogen-A647 binding fluorescence, higher = more signal.
The target in test [5] is Follistatin (Homo sapiens) (UniProt P19883). Kind of test: FST protein binding to printed compounds – biochemical, small-molecule microarray, 635/667 nm fluorescence, primary screen (AID 1132). The settings on record: 635 nm fluorescence, higher = more signal.
Sequence of Follistatin (Homo sapiens) (P19883 whole entry, looked up): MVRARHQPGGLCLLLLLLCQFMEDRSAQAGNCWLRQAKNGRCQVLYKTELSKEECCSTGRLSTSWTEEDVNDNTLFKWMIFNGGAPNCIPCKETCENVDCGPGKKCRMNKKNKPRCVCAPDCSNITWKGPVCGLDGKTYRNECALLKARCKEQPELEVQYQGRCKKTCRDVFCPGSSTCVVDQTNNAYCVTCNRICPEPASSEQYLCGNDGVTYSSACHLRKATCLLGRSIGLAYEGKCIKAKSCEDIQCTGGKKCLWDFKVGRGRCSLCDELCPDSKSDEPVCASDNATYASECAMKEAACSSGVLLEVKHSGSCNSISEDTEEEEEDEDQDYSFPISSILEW
Test [6] has as its target Fibroblast growth factor 2 (Homo sapiens) (UniProt P09038). The experiment in a line: basic fibroblast growth factor binding to printed compounds – biochemical, small-molecule microarray, 635/667 nm fluorescence, primary screen (AID 1133). The following applies: FGF2, fluorescence 635/667, higher = more signal.
Test [7] can be described thus: JC-1 mitochondrial potential readout, lung cancer cells – cell-based, A549, JC-1 fluorescence, basal, 24 h, 100 nL, profiling panel (AID 1138).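 Further: A549 lung adenocarcinoma cells under basal conditions with no added stimulus; test concentration not given here.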 The settings on record: higher = more signal.
Another test has as its system Lefty1. The experiment in a line: Lefty1 protein binding to printed compounds – biochemical, small-molecule microarray, 635/667 nm fluorescence, primary screen (AID 1139). The following applies: fluorescence 635/667, higher = more signal.
The subject of test [8] is wheat germ agglutinin (Triticum aestivum), Alexa647-labelled. Kind of test: Alexa647-WGA lectin binding to printed small molecules – biochemical, small-molecule microarray, 635/667 nm fluorescence, artefact control for SMM control-protein annotation, profiling panel (AID 1140).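 Further: score merges 667 nm feature emission with signal to noise over triplicate slides.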 The following applies: WGA-A647 binding, 635 nm fluorescence, higher = more signal.
In test [9] the target is Luciferin 4-monooxygenase (Photinus pyralis) (UniProt P08659). Kind of test: inhibition of purified Photinus pyralis luciferase – biochemical, luminescence, purified enzyme, 2006 set, primary screen (AID 1141).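 Further: cell-free assay with purified firefly luciferase at 100 ng per well in PBS; test concentration not given here.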 The following applies: purified firefly luciferase, SteadyGlo luminescence, 30 min; higher = more signal, called active from +8 up or from −8 down.
Sequence of Luciferin 4-monooxygenase (Photinus pyralis) (P08659 whole entry, looked up): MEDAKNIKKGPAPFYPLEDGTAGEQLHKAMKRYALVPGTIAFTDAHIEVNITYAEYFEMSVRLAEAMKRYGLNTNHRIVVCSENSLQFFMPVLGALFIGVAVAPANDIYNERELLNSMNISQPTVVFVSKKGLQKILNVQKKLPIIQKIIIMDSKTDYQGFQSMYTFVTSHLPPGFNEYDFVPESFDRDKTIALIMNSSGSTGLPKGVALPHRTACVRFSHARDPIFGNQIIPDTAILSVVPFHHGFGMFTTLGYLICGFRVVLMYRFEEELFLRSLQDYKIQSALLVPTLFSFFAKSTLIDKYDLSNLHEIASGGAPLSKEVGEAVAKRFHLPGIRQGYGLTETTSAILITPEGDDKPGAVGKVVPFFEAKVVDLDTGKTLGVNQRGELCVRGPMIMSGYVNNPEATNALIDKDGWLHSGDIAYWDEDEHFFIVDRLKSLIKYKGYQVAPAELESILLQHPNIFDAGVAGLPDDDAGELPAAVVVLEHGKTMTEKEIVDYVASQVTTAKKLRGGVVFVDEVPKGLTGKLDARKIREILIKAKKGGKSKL

Sequence of Fibroblast growth factor 2 (Homo sapiens) (P09038 whole entry, looked up): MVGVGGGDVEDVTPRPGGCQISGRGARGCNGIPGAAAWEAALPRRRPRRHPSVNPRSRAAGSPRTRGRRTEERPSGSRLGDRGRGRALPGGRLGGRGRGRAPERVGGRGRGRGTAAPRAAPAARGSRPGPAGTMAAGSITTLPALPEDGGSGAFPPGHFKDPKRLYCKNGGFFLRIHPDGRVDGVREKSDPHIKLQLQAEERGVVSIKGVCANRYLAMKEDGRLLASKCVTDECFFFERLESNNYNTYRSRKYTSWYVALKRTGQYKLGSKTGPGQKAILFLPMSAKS
Sequence of Focal adhesion kinase 1 (Homo sapiens) (Q05397 whole entry, looked up): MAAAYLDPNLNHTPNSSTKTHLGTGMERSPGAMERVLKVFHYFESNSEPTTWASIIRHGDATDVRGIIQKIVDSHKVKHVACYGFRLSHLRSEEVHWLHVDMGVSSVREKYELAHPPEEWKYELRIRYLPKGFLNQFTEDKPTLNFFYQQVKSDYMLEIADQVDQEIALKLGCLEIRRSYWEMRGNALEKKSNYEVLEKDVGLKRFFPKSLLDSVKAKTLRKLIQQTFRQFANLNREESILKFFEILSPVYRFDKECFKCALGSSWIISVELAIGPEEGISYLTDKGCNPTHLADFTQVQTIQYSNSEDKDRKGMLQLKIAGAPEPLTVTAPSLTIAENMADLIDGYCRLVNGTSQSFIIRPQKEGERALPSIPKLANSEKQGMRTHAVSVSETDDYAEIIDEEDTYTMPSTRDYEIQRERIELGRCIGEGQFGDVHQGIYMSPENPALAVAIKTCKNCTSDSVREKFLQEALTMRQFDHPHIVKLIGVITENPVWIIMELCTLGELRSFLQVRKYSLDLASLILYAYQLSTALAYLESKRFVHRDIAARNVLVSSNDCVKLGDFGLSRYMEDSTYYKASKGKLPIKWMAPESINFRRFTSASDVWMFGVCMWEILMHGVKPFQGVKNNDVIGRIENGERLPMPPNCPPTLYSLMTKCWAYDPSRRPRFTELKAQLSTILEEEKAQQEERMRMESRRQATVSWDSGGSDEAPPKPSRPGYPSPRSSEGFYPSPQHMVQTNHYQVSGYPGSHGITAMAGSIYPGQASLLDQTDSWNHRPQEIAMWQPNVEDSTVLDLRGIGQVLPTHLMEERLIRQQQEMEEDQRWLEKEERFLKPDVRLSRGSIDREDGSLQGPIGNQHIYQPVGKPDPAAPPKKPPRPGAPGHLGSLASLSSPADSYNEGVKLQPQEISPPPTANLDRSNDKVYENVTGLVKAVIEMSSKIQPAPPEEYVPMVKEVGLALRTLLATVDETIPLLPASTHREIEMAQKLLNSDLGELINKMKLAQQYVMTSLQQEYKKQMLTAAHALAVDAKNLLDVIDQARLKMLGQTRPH

Consider `C[C@@H]1CC[C@H]2C(=O)N3[C@@H](CC[C@@H](C)[C@@H]3c3ccc(Br)cc3)C(=O)N2[C@H]1c1ccc(Br)cc1`, for which the composite z-score was 0.0399 in [1]; -0.0695 in test [2]; -0.104 in test [3]; 0.122 in [4]; 0.301 in test [5]; 0.13 in test [6]. Further, the composite z-score in the test on Lefty1 is 0.52; in test [8], -0.0219. Moreover, the results for the z-score in [7] and in test [9] were 1.48 and -0.199 (inactive), respectively.

For the compound `CC(C)CON=C1C[C@@H](O)[C@@H](O)[C@@H]2[C@@H]3C(=O)N(C(C)(C)C)C(=O)[C@@H]3CC[C@@H]12`, the composite z-score was -0.587 in test [1]; -0.537 in [2]; -0.577 in [3]; -0.766 in test [4]; 1.39 in test [5]; 1.46 in [6]. Moreover, the composite z-score with Lefty1 was 1.51; in [8] it was -0.804. For the same compound, the z-score in [7] is -0.832; in [9], 0.444 (inactive).

In the case of `COC(=O)[C@H](C)NC(=O)CCC1CC(OC(=O)NCCc2ccc(F)cc2)CC2(CCCC(COC(=O)NCCOc3ccccc3)O2)O1` (stereo not given in full), the composite z-score came out at 0.989 in test [1]; 1.16 in test [2]; 0.821 in [3]; 0.659 in test [4]; 0.826 in test [5]; 0.307 in test [6]. Moreover, the composite z-score with Lefty1 came to 1.41; in test [8], 0.309. Also, the figures for the z-score in test [7] and in [9] were 1.08 and 0.549 (inactive), respectively.

With `CCOC(=O)CCN1C(=O)[C@H]2[C@H]3[C@H](O)[C@H](O)CC(=NNC(=O)OCC)[C@H]3CC[C@H]2C1=O`, the composite z-score in [1] is 0.307; in [2], -0.113; in [3], 0.276; in test [4] it was -1.05; in test [5], 0.799; in [6], 0.406. Also, the composite z-score in the test on Lefty1 is 1.01; in test [8] it was -0.656. Further, the z-score in test [7] was -0.918; in [9], 0.303 (inactive).

For `CC(CCN1CCc2nc(-c3ccccc3)c(-c3ccccc3)cc2C1)=NOC(C)CN1CCCc2nc(C)c(C)cc21` (stereo not given), the composite z-score is -0.929 in test [1]; 1.15 in [2]; 0.382 in test [3]; 0.96 in [4]; 0.94 in test [5]; 0.541 in test [6]. For the same compound, the composite z-score in the test on Lefty1 is 0.659; in [8], 0.379. The z-score in test [7] is 3.46; in [9] it was 0.397 (inactive).

In the case of `COc1ccc(OC[C@H]2CN3[C@@H](CC[C@@H](C)[C@@H]3c3ccc(Br)cc3)C(=O)O2)cc1`, the composite z-score in [1] was 0.0994; in [2] it was -0.023; in [3] it was -0.305; in test [4], -0.0163; in [5], 0.385; in test [6], 0.042. Moreover, the composite z-score in the test with Lefty1 is 0.664; in test [8] it was -0.108. In addition, the z-score in [7] is -0.124; in test [9] it was -1.55 (inactive).

As for `C[C@@H]1CC[C@H]2C(=O)OC(CN3C(=O)c4ccccc4C3=O)CN2[C@H]1c1ccc(Br)cc1` (stereo not given in full), the composite z-score in [1] is 0.194; in test [2], 0.731; in test [3], 0.246; in test [4], 0.377; in test [5], -0.145; in test [6], -0.204. Also, the values for the composite z-score (in the test with Lefty1; in test [8]) were 0.117 and 0.681, respectively. Besides, the values for the z-score in [7] and in test [9] were 0.0226 and -0.796 (inactive), respectively.

With `COC(=O)[C@H](C)NC(=O)CCC1CC(OC(=O)NCc2cccc3ccccc23)CC2(CCCC(COC(=O)NCCOc3ccccc3)O2)O1` (stereo not given in full), the composite z-score in test [1] is 0.334; in test [2], 1.12; in test [3], 0.549; in test [4], 0.793; in test [5], 0.145; in [6] it was -0.142. Further, the values for the composite z-score (with Lefty1; in [8]) were 0.318 and 0.502, respectively. The z-score in test [7] is -0.333; in [9], 1.32 (inactive).

As for `CC(CCN1CCCc2nc(C)c(C)cc21)=NOC[C@@H](C)[C@H](OCc1ccccc1)C(C)C`, the composite z-score in test [1] was 2.52; in test [2], -0.703; in test [3] it was -0.0748; in [4] it was -0.9; in test [5], -0.516; in test [6] it was -0.165. In addition, the figures for the composite z-score (with Lefty1; in test [8]) were 0.241 and -0.606, respectively. In addition, the z-score in test [7] was 1.37; in test [9], -1.14 (inactive).

On to `CC(CCN1CCc2nc(-c3ccccc3)c(-c3ccccc3)cc2C1)=NO[C@@H](C)c1cc(-c2c(C)cc(C)cc2C)no1`, for which the composite z-score is 0.962 in test [1]; -0.444 in test [2]; -0.228 in test [3]; 0.496 in test [4]; -0.289 in [5]; -0.44 in test [6]. Also, the composite z-score in the test on Lefty1 is -0.0591; in test [8] it was 0.493. Also, the z-score in [7] is 0.281; in test [9], 0.618 (inactive).

As for `CC(=O)OC[C@H]1O[C@@H](ON=C(C)CCN2CCCCc3nc(C)c(C)cc32)[C@H](OC(C)=O)[C@@H](OC(C)=O)[C@@H]1OC(C)=O`, the composite z-score in test [1] was 0.914; in [2], 0.329; in test [3], -0.0665; in test [4] it was 0.736; in test [5], 0.89; in [6] it was 1.14. Moreover, the values for the composite z-score (in the test on Lefty1; in [8]) were 1.17 and 0.162, respectively. Further, the results for the z-score in test [7] and in test [9] were -0.66 and 0.949 (inactive), respectively.

For `Cc1ccc(C(C)C)n1C(=O)OC(C)(C)C`, the composite z-score in [1] was -0.165; in test [2], 0.474; in test [3], 0.691; in test [4], -0.115; in test [5], 0.54; in test [6], 0.29. The composite z-score was 0.494 with Lefty1 and 0.188 in [8]. The z-score in test [7] was 1.99; in [9] it was -1.7 (inactive).

For the compound `CC(=O)OC[C@H]1O[C@@H](ON=C(C)C)[C@H](OC(C)=O)[C@@H](OC(C)=O)[C@@H]1OC(C)=O`, the composite z-score in test [1] was 0.759; in [2] it was -1.41; in test [3], -0.242; in [4] it was -0.515; in [5], -1.27; in test [6], -0.109. Further, the results for the composite z-score (in the test on Lefty1; in test [8]) were -1.03 and -0.88, respectively. The figures for the z-score in test [7] and in test [9] were -0.191 and 0.316 (inactive), respectively.

Take `COc1ccc(O[C@H]2C=C[C@@H](c3ccccc3)O[C@@H]2CON=C2c3cc(OC)ccc3O[C@H](c3cccc(OC)c3)[C@H]2O)cc1`: the composite z-score in test [1] is -0.622; in test [2], 0.463; in [3], 0.121; in test [4], -0.413; in test [5], 0.618; in test [6] it was 1.63. The composite z-score turned out to be 1.1 in the test with Lefty1 and 0.701 in test [8]. Also, the z-score in [7] was 0.0904; in test [9] it was 1.16 (inactive).

Consider `CCOC(=O)[C@H](CC(C)C)NC(=O)CCC1CC(OC(=O)NCCc2ccc(F)cc2)CC2(CCCC(COC(=O)NCCOC)O2)O1` (stereo not given in full), for which the composite z-score in [1] turned out to be 0.917; in test [2], 1.04; in test [3] it was 0.318; in test [4], 0.416; in [5], 0.839; in test [6], 1.18. For the same compound, the composite z-score with Lefty1 is 0.955; in [8], 0.829. The z-score in [7] is -0.382; in test [9], 0.958 (inactive).
